Measured values from PubChem BioAssay (NCATS).

Experiment: Cell Proliferation Assay against the TMD8 Cell Line (AID 651645);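 note: cells exposed to compound for 48 h before reading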
Details: TMD8 DLBCL cell line proliferation/viability; at 46.1 µM (top of the series) unless noted
In short: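 Viability by CellTiter-Glo after 48 h compound exposure of 500 log-phase TMD8 cells per well (RPMI, 5% FBS). Percent activity scaled between DMSO (100%) and 9.2 uM final bortezomib (0%).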

Structure (SMILES)	viability (% of control)
CCN(c1ccccc1)c1cc(NC)[n+](C)c(C)n1	99.5%
C[C@H](NC(=O)Cc1cc(F)cc(F)c1)C(=O)N[C@@H]1C(=O)N(C)c2ccccc2-c2ccccc21	86.6%
CCc1cc(Nc2nccc(-c3c(-c4ccc(OC)c(C(=O)Nc5c(F)cccc5F)c4)nc4ccccn34)n2)c(OC)cc1N1CCC(N2CCN(S(C)(=O)=O)CC2)CC1	78.7%
CS(=O)(=O)c1ccc(C(=O)Nc2ccc(Cl)c(-c3ccccn3)c2)c(Cl)c1	93.4%
Cc1csc(NC(=O)c2sc3nc4c(c(C(F)(F)F)c3c2N)CCC4)n1	64.8%
CNC(=O)c1ccccc1Sc1ccc2c(/C=C/c3ccccn3)n[nH]c2c1	23.8%
O=C(C=Cc1ccc(/C=C/C(=O)Nc2ccc(C3=NCCN3)cc2)cc1)Nc1ccc(C2=NCCN2)cc1	92.1%
COc1ccc(-c2ccc3c(N4CCOCC4)nc(N4C[C@@H](C)O[C@@H](C)C4)nc3n2)cc1CO	29.5%
O=C1CCCC2=C1C(c1[nH]ncc1Cl)N=C(Nc1nc3ccccc3o1)N2 (stereo unspecified)	75.7%
Cc1ccc2c(c1)C(=O)[C@@]1(O)CCN(c3ccccc3)C1=N2	77.6%
C[C@@H]1C[C@H]2[C@@H]3CCC4=CC(=O)C=C[C@]4(C)C3(F)[C@@H](O)C[C@]2(C)[C@@]1(O)C(=O)CO (stereo partly specified)	40.7%
COc1cc2c(cc1OC)CN(CCc1ccc(NC(=O)c3cccc4c(=O)c5cccc(OC)c5[nH]c34)cc1)CC2	56%
O=c1[nH]c(-c2ccc(C(F)(F)F)cc2)nc2c1CSCC2	82.1%
CCn1c(-c2nonc2N)nc2cnc(Oc3cccc(NC(=O)c4ccc(OCCN5CCOCC5)cc4)c3)cc21	19.6%
O=C1[C@H](Cc2ccc(O)cc2)N2C(=O)CCN(C(=O)NCc3ccccc3)[C@H]2CN1Cc1cccc2ccccc12	27.3%
NC(=O)c1ccc(I)c([N+](=O)[O-])c1	92.9%
C[C@@H]1CN(Cc2ccc(F)cc2)[C@@H](C)CN1C(=O)c1cc2c(C(=O)C(=O)N(C)C)cn(C)c2cc1Cl	61.8%
Cc1cc(-c2nnc3n2CCCCC3)c(C)n1-c1ccc(F)cc1	6.21%
O=C(O)CCc1ccc(NCc2cccc(Oc3ccccc3)c2)cc1	107%
CC(C)OC(=O)C1=CN(C(=O)c2ccc(F)c(F)c2)CC(C)(C)c2c1[nH]c1ccccc21	9.41%
CCOc1cc(C(=O)Nc2ccc(Cl)c(-c3nc4ccccc4[nH]3)c2)cc(OCC)c1OCC	69.8%
Cn1cc(-c2ccc3nnc(C(F)(F)c4ccc5ncccc5c4)n3n2)cn1	76.9%
O=C(O)[C@@H](c1ccc(OCc2ccc3ccccc3n2)cc1)C1CCCC1	94.6%
CCCS(=O)(=O)Nc1ccc(F)c(C(=O)c2c[nH]c3ncc(Cl)cc23)c1F	68.5%
CCCS(=O)(=O)Nc1ccc(F)c(C(=O)c2c[nH]c3ncc(-c4ccc(Cl)cc4)cc23)c1F	41.4%
OCCn1cc(-c2cnc3nnn(Cc4ccc5ncccc5c4)c3n2)cn1	75.8%
